CHRM1 agonist: activates human CHRM1 receptor; 360,000 tested, 0.33% active; CHO-K1 hM1, Fluo-8 calcium fluorescence, agonist mode; 0% DMSO, 100% acetylcholine EC100; activation, % at 3 µM;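 active means activation above the run's mean compound activation plus 3 SD, cut at about 16% in these data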;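 further: peak over basal fluorescence ratio within a 140 s kinetic read after compound addition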
Target sequence (P11229 whole entry, looked up): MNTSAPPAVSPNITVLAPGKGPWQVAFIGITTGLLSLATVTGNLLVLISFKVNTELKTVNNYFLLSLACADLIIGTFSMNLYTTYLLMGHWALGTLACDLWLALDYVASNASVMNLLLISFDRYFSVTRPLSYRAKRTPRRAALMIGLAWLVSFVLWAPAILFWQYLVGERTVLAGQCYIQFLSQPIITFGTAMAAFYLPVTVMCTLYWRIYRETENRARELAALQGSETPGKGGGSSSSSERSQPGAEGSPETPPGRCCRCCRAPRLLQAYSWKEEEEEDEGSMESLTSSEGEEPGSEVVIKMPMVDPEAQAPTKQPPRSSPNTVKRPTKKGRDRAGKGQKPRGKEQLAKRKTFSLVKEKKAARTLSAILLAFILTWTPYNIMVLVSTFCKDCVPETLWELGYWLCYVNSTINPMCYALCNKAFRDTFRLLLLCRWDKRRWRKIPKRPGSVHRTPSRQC
M1 PAM parental: M1 PAM counterscreen hit in parental CHO-K1 cells | ATP EC20, Fluo-8 calcium fluorescence; 0% at ATP EC20, 100% at ATP max | activation, % at 3 µM | AID 602247 | 360,000 tested, 0.02% active;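 active means activation above the run cutoff, the mean activation of all test compounds plus 3 SD, cut at about 40% in these data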;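 further: peak over basal fluorescence ratio in a 140 s read after ATP addition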
M1 ag parental: nonselective activator or artifact in parental CHO-K1 cells | AID 602248 | 360,000 tested, 0.48% active | activation, % at 3 µM | Fluo-8 calcium fluorescence; scaled to maximal ATP response, vehicle zero; in the data active means activation above about 15%;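 further: untransfected CHO-K1 host cells lacking M1 receptor as counterscreen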
CHRM1 antagonist: blocks human M1 muscarinic receptor | P11229 | CHO-K1 hM1, Fluo-8 calcium fluorescence, ACh EC80 antagonist | inhibition, % at 3 µM | 360,000 tested, 1.3% active;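 active means percent inhibition above its own plate's cutoff, namely the mean of that plate's compound wells plus 3 SD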;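 further: peak over basal fluorescence ratio during 140 s after agonist addition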
CHO-K1 Ca antag: counter-screen for M1 antagonists: effect in parental CHO-K1 cells. 360,000 tested, 0.6% active. AID 602250. inhibition, % at 3 µM. ATP-induced calcium, Fluo-8 fluorescence;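 active means inhibition above a per-plate cutoff, the plate's mean sample inhibition plus 3 SD, cut at about 24% in these data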
CHRM1 PAM: human CHRM1 positive allosteric modulation; P11229; CHO-K1 hM1, Fluo-8 calcium fluorescence, ACh EC20; 0% = ACh EC20, 100% = maximal ACh; activation, % at 3 µM; 360,000 tested, 0.088% active; AID 588819; in the data active means activation above about 19%, passing the limit was not always enough
A number is an active result. Rows were chosen to be rich in hits. Some 2.3% of all compounds tested hit in one or more screens of this group.

Results for Cc1sc2ncnc(N3CCN(S(=O)(=O)c4ccc(C(C)(C)C)cc4)CC3)c2c1C ?
CHRM1 agonist: inactive; M1 PAM parental: inactive; M1 ag parental: inactive; CHRM1 antagonist: inactive; CHO-K1 Ca antag: inactive; CHRM1 PAM: inactive

Results for Nc1nonc1-n1nnc(C(=O)N/N=C/c2ccco2)c1CSc1ccccc1 ?
CHRM1 agonist: inactive; M1 PAM parental: inactive; M1 ag parental: inactive; CHRM1 antagonist: inactive; CHO-K1 Ca antag: inactive; CHRM1 PAM: inactive

What do the screens show for `CCC(=O)N1CCN(c2ccc(NC(=O)c3ccco3)cc2Cl)CC1`?
CHRM1 agonist: inactive; M1 PAM parental: inactive; M1 ag parental: inactive; CHRM1 antagonist: inactive; CHO-K1 Ca antag: inactive; CHRM1 PAM: inactive

How did Cc1cc(Cl)cc(C)c1OCC(=O)NC1CCCCCC1 do in these assays?
CHRM1 agonist: inactive; M1 PAM parental: inactive; M1 ag parental: inactive; CHRM1 antagonist: inactive; CHO-K1 Ca antag: inactive; CHRM1 PAM: inactive

What do the screens show for `Cc1ccc(COn2c(-c3ccc(Cl)cc3Cl)nc3ncccc32)cc1`?
CHRM1 agonist: inactive; M1 PAM parental: inactive; M1 ag parental: inactive; CHRM1 antagonist: 35; CHO-K1 Ca antag: inactive; CHRM1 PAM: inactive

How did CSc1ccc(CN2CCC(Cc3ccccc3)CC2)cc1 do in these assays?
CHRM1 agonist: inactive; M1 PAM parental: inactive; M1 ag parental: inactive; CHRM1 antagonist: 49.5; CHO-K1 Ca antag: inactive; CHRM1 PAM: inactive

Results for CCOc1ccc(OCCC(=O)Nc2cccc(S(=O)(=O)N3CCCC3)c2)cc1 ?
CHRM1 agonist: inactive; M1 PAM parental: inactive; M1 ag parental: inactive; CHRM1 antagonist: inactive; CHO-K1 Ca antag: inactive; CHRM1 PAM: inactive

How did CS(=O)(=O)N(CC(=O)N1CCOCC1)c1ccccc1Br do in these assays?
CHRM1 agonist: inactive; M1 PAM parental: inactive; M1 ag parental: inactive; CHRM1 antagonist: inactive; CHO-K1 Ca antag: inactive; CHRM1 PAM: inactive

What do the screens show for `CCCCOc1ccc(CN2CCSCC2)cc1`?
CHRM1 agonist: inactive; M1 PAM parental: inactive; M1 ag parental: inactive; CHRM1 antagonist: inactive; CHO-K1 Ca antag: inactive; CHRM1 PAM: inactive

How did COc1ccc([C@H]2CC(=O)C=C(c3cc(OC)ccc3OC)C2)cc1 do in these assays?
CHRM1 agonist: inactive; M1 PAM parental: inactive; M1 ag parental: inactive; CHRM1 antagonist: inactive; CHO-K1 Ca antag: inactive; CHRM1 PAM: inactive

What do the screens show for `O=c1c2cc(Br)ccc2nc(-c2cccc(C(F)(F)F)c2)n1O`?
CHRM1 agonist: 25.1; M1 PAM parental: inactive; M1 ag parental: inactive; CHRM1 antagonist: inactive; CHO-K1 Ca antag: inactive; CHRM1 PAM: inactive

What do the screens show for `CC1CCC(NC(=O)CSc2nnnn2C)CC1` (stereo not given)?
CHRM1 agonist: inactive; M1 PAM parental: inactive; M1 ag parental: inactive; CHRM1 antagonist: inactive; CHO-K1 Ca antag: inactive; CHRM1 PAM: inactive

How did COc1ccc2cc1Oc1ccc(cc1)C[C@H]1c3c(cc4c(c3Oc3cc5c(cc3OC)CCN(C)[C@@H]5C2)OCO4)CCN1C do in these assays?
CHRM1 agonist: inactive; M1 PAM parental: inactive; M1 ag parental: inactive; CHRM1 antagonist: inactive; CHO-K1 Ca antag: inactive; CHRM1 PAM: inactive

How did CC(C)(C)c1ccc(Nc2n[nH]c3ccccc23)cc1 do in these assays?
CHRM1 agonist: inactive; M1 PAM parental: inactive; M1 ag parental: inactive; CHRM1 antagonist: inactive; CHO-K1 Ca antag: inactive; CHRM1 PAM: inactive

How did Cn1c(=O)c2c(nc(SCC(=O)N3CCc4ccccc4C3)n2C)n(C)c1=O do in these assays?
CHRM1 agonist: 16; M1 PAM parental: inactive; M1 ag parental: inactive; CHRM1 antagonist: inactive; CHO-K1 Ca antag: inactive; CHRM1 PAM: inactive

What do the screens show for `CC(=O)c1cccc(NC(=O)COc2ccccc2)c1`?
CHRM1 agonist: inactive; M1 PAM parental: inactive; M1 ag parental: inactive; CHRM1 antagonist: inactive; CHO-K1 Ca antag: 32; CHRM1 PAM: inactive

What do the screens show for `CCOC(=O)C1CCCN(Cc2ccc(O)c(OC)c2)C1` (stereo not given)?
CHRM1 agonist: 23; M1 PAM parental: inactive; M1 ag parental: inactive; CHRM1 antagonist: inactive; CHO-K1 Ca antag: inactive; CHRM1 PAM: inactive

What do the screens show for `O=C(O)/C=C/C(=O)N(CC1CCCO1)C1CC(=O)N(c2c(Cl)cccc2Cl)C1=O` (stereo not given)?
CHRM1 agonist: inactive; M1 PAM parental: inactive; M1 ag parental: 16.7; CHRM1 antagonist: inactive; CHO-K1 Ca antag: inactive; CHRM1 PAM: inactive

Results for CCOC(=O)[C@]12CCC=C1N(Cc1ccco1)C(=O)[C@H](CC(=O)N1CCOCC1)C2 ?
M1 PAM parental: inactive; M1 ag parental: inactive; CHO-K1 Ca antag: inactive

How did O=c1c2c(nc3n1CCCCC3)-c1ccccc1CC21CCCC1 do in these assays?
CHRM1 agonist: inactive; M1 PAM parental: inactive; M1 ag parental: inactive; CHRM1 antagonist: 30.9; CHO-K1 Ca antag: inactive; CHRM1 PAM: inactive

What do the screens show for `CN(Cc1ccc(OC(F)F)cc1)C(=O)c1cccc(S(=O)(=O)N2CCN(Cc3ccccc3)CC2)c1`?
CHRM1 agonist: inactive; M1 PAM parental: inactive; M1 ag parental: inactive; CHRM1 antagonist: 33; CHO-K1 Ca antag: inactive; CHRM1 PAM: inactive

What do the screens show for `NC(=O)c1ccsc1NC(=O)COC(=O)/C=C/c1ccccc1[N+](=O)[O-]`?
CHRM1 agonist: inactive; M1 PAM parental: inactive; M1 ag parental: 18.0; CHRM1 antagonist: inactive; CHO-K1 Ca antag: inactive; CHRM1 PAM: inactive

How did Cc1cccc(C)c1-n1nnnc1C(c1ccccc1)N1CCN(C/C=C/c2ccccc2)CC1 (stereo not given) do in these assays?
CHRM1 agonist: inactive; M1 PAM parental: inactive; M1 ag parental: inactive; CHRM1 antagonist: 61; CHO-K1 Ca antag: inactive; CHRM1 PAM: inactive

Results for O=C(CCS(=O)(=O)c1ccc(Cl)cc1)NCCN1C(=O)S/C(=C\c2ccccc2F)C1=O ?
CHRM1 agonist: inactive; M1 PAM parental: inactive; M1 ag parental: inactive; CHRM1 antagonist: inactive; CHO-K1 Ca antag: inactive; CHRM1 PAM: inactive

Results for CCN(CC)S(=O)(=O)c1cccc(C(=O)N/N=C/c2ccc(OC)c(O)c2)c1 ?
CHRM1 agonist: inactive; M1 PAM parental: inactive; M1 ag parental: inactive; CHRM1 antagonist: inactive; CHO-K1 Ca antag: 26.6; CHRM1 PAM: inactive

Results for CCC(C)(C)c1ccc(OC(=O)c2cccnc2Cl)cc1 ?
CHRM1 agonist: inactive; M1 PAM parental: inactive; M1 ag parental: inactive; CHRM1 antagonist: inactive; CHO-K1 Ca antag: inactive; CHRM1 PAM: inactive

What do the screens show for `CC(C)Oc1ccc(C(=O)Nc2cccc(S(=O)(=O)N3CCCC3)c2)cc1`?
CHRM1 agonist: inactive; M1 PAM parental: inactive; M1 ag parental: inactive; CHRM1 antagonist: 47.5; CHO-K1 Ca antag: inactive; CHRM1 PAM: inactive

Results for CN1CCN(S(=O)(=O)c2ccc3c(c2)oc(=O)n3C)CC1 ?
CHRM1 agonist: inactive; M1 PAM parental: inactive; M1 ag parental: inactive; CHRM1 antagonist: inactive; CHO-K1 Ca antag: inactive; CHRM1 PAM: inactive

What do the screens show for `CCOC(=O)N1CCC(NC(=O)c2cccs2)CC1`?
CHRM1 agonist: inactive; M1 PAM parental: inactive; M1 ag parental: inactive; CHRM1 antagonist: inactive; CHO-K1 Ca antag: inactive; CHRM1 PAM: inactive
